Some test systems named below: RPMI-8226 leukemia; OVCAR-8 ovarian; OVCAR-4 ovarian; SK-OV-3 ovarian; IGROV1 ovarian; OVCAR-3 ovarian; HS 578T breast; NCI/ADR-RES ovarian; T-47D breast; BT-549 breast; MDA-MB-435 melanoma; SW-620 colon; MCF7 breast; HCT-116 colon; HCC-2998 colon; KM12 colon; MDA-MB-468 breast; OVCAR-5 ovarian.
Assay in all cases: NCI-60 one-dose screen, 48 h (100 = growth as untreated, 0 = no growth, -100 = all killed)
Common to all, as to settings: 10 µM

Compounds without any hit were thinned out: in the full panel of roughly 83,000, 20% have a hit.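 Values shown are percent growth following 48 h exposure of cells in 96-well plates to a single concentration of compound; below 10 was considered active.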 Values without a mark were called inactive. Active and inactive are the calls of the source.

Regarding `COc1ccc2nc(Cl)c(-c3cc(-c4ccccc4)nc(=S)[nH]3)cc2c1`, the growth with RPMI-8226 leukemia is 71.7%; in the assay with OVCAR-8 ovarian it was 68.2%; with OVCAR-4 ovarian, 90.1%; with SK-OV-3 ovarian, 37.4%; in the assay with IGROV1 ovarian, 79%; in the assay on OVCAR-3 ovarian, 80.8%. Besides, the growth with HS 578T breast was 31.7%; in the assay with NCI/ADR-RES ovarian it was 40.9%; in the assay on T-47D breast, 76.4%; in the assay with BT-549 breast, 14.7%; in the assay on MDA-MB-435 melanoma it was -27.6% (active); with SW-620 colon it was 78.9%. The growth in the assay with MCF7 breast was 65%; in the assay on HCT-116 colon, 66.4%; in the assay on HCC-2998 colon, 97.3%; with KM12 colon, 76.8%; with MDA-MB-468 breast, 76%.
For the compound `CN1CCN(c2ccc(Nc3nc(NCCCNC(=O)c4ccccc4)c4sccc4n3)cc2)CC1`, the growth in the assay on RPMI-8226 leukemia was 14.8%; with OVCAR-8 ovarian, 55.9%; in the assay with OVCAR-5 ovarian, 88.4%; in the assay on OVCAR-4 ovarian it was 77.9%; in the assay with SK-OV-3 ovarian, 113%; in the assay on HS 578T breast it was 78.8%. In addition, the growth with NCI/ADR-RES ovarian was 82.3%; in the assay on T-47D breast, 54.3%; in the assay on BT-549 breast, 138%; in the assay with MDA-MB-435 melanoma it was 64.4%; in the assay with SW-620 colon it was 60.6%; in the assay on MCF7 breast, 38.4%. The growth in the assay on HCT-116 colon was 30.9%; in the assay on HCC-2998 colon, 83.2%; in the assay on KM12 colon, 54.4%.
Take `O=C(CSc1ccc(-c2ccc(Cl)cc2)nn1)Nc1ccc(Cl)c(C(F)(F)F)c1`: the growth with RPMI-8226 leukemia was 66.8%; in the assay on OVCAR-8 ovarian it was 76.4%; in the assay on OVCAR-5 ovarian, 79.6%; in the assay with OVCAR-4 ovarian, 76.1%; with SK-OV-3 ovarian, 75.4%; in the assay on OVCAR-3 ovarian it was 69.3%. Further, the growth with HS 578T breast was 70.6%; in the assay with NCI/ADR-RES ovarian, 27.9%; in the assay with T-47D breast it was 58.3%; in the assay with BT-549 breast it was 74.6%; in the assay with MDA-MB-435 melanoma, 0.967% (active); in the assay on SW-620 colon, 36%. Further, the growth is 31.5% with MCF7 breast; 50.7% in the assay on HCT-116 colon; 69.5% with HCC-2998 colon; 43.3% in the assay on KM12 colon; 16.5% in the assay on MDA-MB-468 breast.
Turning to `Nc1n[nH]c2cccc(C#Cc3cccc(NC(=O)Nc4cc(C(F)(F)F)cc(C(F)(F)F)c4)c3)c12`, the growth is -16.3% (active) with RPMI-8226 leukemia; -5.59% (active) in the assay with OVCAR-8 ovarian; -46% (active) in the assay with OVCAR-5 ovarian; -3.45% (active) in the assay on OVCAR-4 ovarian; -28.9% (active) with SK-OV-3 ovarian; -20.4% (active) in the assay on OVCAR-3 ovarian. Moreover, the growth was -20.5% (active) with HS 578T breast; -48.9% (active) in the assay with NCI/ADR-RES ovarian; -11.3% (active) with T-47D breast; -66.8% (active) in the assay on BT-549 breast; -76.7% (active) with MDA-MB-435 melanoma; -75.7% (active) in the assay with SW-620 colon. The growth in the assay with MCF7 breast was -37.2% (active); in the assay on HCT-116 colon, 2.34% (active); in the assay on KM12 colon it was -61.5% (active); in the assay on MDA-MB-468 breast, -59.7% (active).
As to `COc1ccsc1/C=N/NC(=O)c1[nH]c2ccc(Br)cc2c1-c1ccccc1`, the growth is -13.6% (active) in the assay with RPMI-8226 leukemia; -16.2% (active) in the assay on OVCAR-8 ovarian; 26.6% with OVCAR-5 ovarian; 22.1% in the assay on OVCAR-4 ovarian; 20.9% in the assay on SK-OV-3 ovarian; 25.8% in the assay with OVCAR-3 ovarian. Also, the growth is -1.24% (active) with HS 578T breast; -23.9% (active) with NCI/ADR-RES ovarian; -2.72% (active) with T-47D breast; 13.8% in the assay on BT-549 breast; 2.33% (active) in the assay with MDA-MB-435 melanoma; 18.4% in the assay with SW-620 colon. Besides, the growth is 1.13% (active) in the assay with MCF7 breast; 0.361% (active) with HCT-116 colon; -5.18% (active) in the assay with HCC-2998 colon; -0.302% (active) in the assay with KM12 colon; -6.2% (active) in the assay on MDA-MB-468 breast.
`CO[C@H]1CSS[C@@H]1Cn1nc(-c2ccc(Oc3ccccc3)cc2)c2c(N)ncnc21`: the growth in the assay with RPMI-8226 leukemia is 36.4%; with OVCAR-8 ovarian it was 48.2%; in the assay with OVCAR-4 ovarian it was 50.2%; in the assay with SK-OV-3 ovarian it was -1.28% (active); with IGROV1 ovarian, 29.4%; with OVCAR-3 ovarian it was 61.2%. Also, the growth was 28.4% in the assay on HS 578T breast; 42.6% in the assay on NCI/ADR-RES ovarian; 2.61% (active) with T-47D breast; 4.49% (active) with BT-549 breast; -46.5% (active) with MDA-MB-435 melanoma; 66.4% with SW-620 colon. Besides, the growth with MCF7 breast was 10.2%; in the assay on HCT-116 colon, 7.35% (active); with HCC-2998 colon, 14%; in the assay with KM12 colon, 17.5%; in the assay with MDA-MB-468 breast, -21.2% (active).
Take `CC1=C2C(=C[C@@](C)(COCOCCCl)[C@@H]2O)C(=O)[C@](C)(O)C12CC2`: the growth is 10.1% with RPMI-8226 leukemia; -38.4% (active) in the assay on OVCAR-8 ovarian; -48.6% (active) in the assay with OVCAR-4 ovarian; -33.7% (active) with SK-OV-3 ovarian; -38.5% (active) in the assay with IGROV1 ovarian; -27.4% (active) with OVCAR-3 ovarian. In addition, the growth was -15.8% (active) with HS 578T breast; -61.7% (active) in the assay with NCI/ADR-RES ovarian; -15.8% (active) in the assay on T-47D breast; -81.2% (active) with BT-549 breast; -81.1% (active) in the assay on MDA-MB-435 melanoma; 0.591% (active) in the assay on SW-620 colon. The growth was -46.2% (active) in the assay with MCF7 breast; 12.6% with HCT-116 colon; -91.7% (active) with HCC-2998 colon; 0.906% (active) with KM12 colon; -89.9% (active) in the assay on MDA-MB-468 breast.
For `COc1ccc2[nH]c(O)c(N=NC(=O)COc3ccc(NC(=O)Nc4ccc(Cl)c(Cl)c4)cc3)c2c1`, the growth in the assay with RPMI-8226 leukemia is 11.1%; in the assay on OVCAR-8 ovarian it was -69.2% (active); in the assay on OVCAR-5 ovarian, -21.8% (active); with OVCAR-4 ovarian it was -92.7% (active); with SK-OV-3 ovarian, -12.4% (active); in the assay on IGROV1 ovarian, -4.72% (active). The growth with HS 578T breast is -3.4% (active); with NCI/ADR-RES ovarian it was 84.4%; in the assay with T-47D breast it was -72.1% (active); with BT-549 breast it was -20.6% (active); in the assay on MDA-MB-435 melanoma it was -88.8% (active); in the assay on SW-620 colon, 3.28% (active). In addition, the growth is -26% (active) in the assay on MCF7 breast, -42% (active) with HCT-116 colon, -67.4% (active) in the assay on HCC-2998 colon and -57.8% (active) in the assay on MDA-MB-468 breast.

(Values after PubChem BioAssay (NCI).)
